Experimental data published in ChEMBL document CHEMBL3988442, “University of Dundee, Small-Polar-MMV Screening Library” (2021).
Hit rate of the full screen: of about 69,000 compounds, about 950 (1.4%) showed an effect of 50% or more. Many of the other results were omitted from the sample, so strong results are more common in it than they were.

test system: Mycobacterium tuberculosis; test: Cornell M. t heat shock assay; format: functional, organism-based; set-up: dose or concentration left out as unconfirmed; note: in the data most compounds retested in dose-response had high values

| SMILES | Percent Effect [%] |
| --- | --- |
| Cc1oncc1C(=O)N[C@@H]1CN(Cc2ccco2)C[C@@H]2CCCO[C@@H]21.O=C(O)C(F)(F)F | 4.265 |
| COCC(C)NC(=O)c1cn(C(C)(C)C)c2ncccc12 (stereo not drawn) | -8.611 |
| CCC1=N[C@@]2(CC[C@@H]3CN(Cc4cccc(Cl)c4)C[C@@H]32)C(=O)N1C.O=C(O)C(F)(F)F | 32.88 |
| O=C(O)C(F)(F)F.O=C([C@H]1C[C@H]2OCC[C@H]2N(CC2CCOCC2)C1)N1CCCCO1 | -2.02 |
| O=C(NCC1CC1)C1CN(Cc2ccncc2)Cc2ccnn2C1.O=C(O)C(F)(F)F.O=C(O)C(F)(F)F.O=C(O)C(F)(F)F (stereo not drawn) | -17.14 |
| CC(C)Oc1ccc(C(=O)Cn2cnnc2[S+](C)[O-])cc1 (stereo not drawn) | 17.53 |
| CCOc1ccc2nc(CN3CCC(CNC(C)=O)C3)ccc2c1 (stereo not drawn) | 3.715 |
| CCCc1nc(NCCCOC)c2c(n1)c(C)nn2CC | -13.02 |
| CN1CC(=O)N(c2ccsc2)CC12CCN(Cc1cnn(C)c1)C2.O=C(O)C(F)(F)F.O=C(O)C(F)(F)F (stereo not drawn) | -44.55 |
| CCN(CC)C(=O)Cn1ccc2cc(NC(=O)NC3CC3)ccc21 | 61.18 |
| O=C(c1cnc(-c2ccccn2)s1)N1CCCC(n2cccn2)C1 (stereo not drawn) | -7.844 |
| Cc1ccc(C(=O)N2CCC3(CC2)CN(CCN(C)C)C(=O)O3)c(F)c1 | 97.5 |
| CC(=O)N1CCCC1c1csc(Nc2cnccn2)n1 (stereo not drawn) | -5.066 |
| Cc1ccc(C(=O)N2CCC3(CCCN(c4ncc(F)cn4)C3)C2)cn1.O=C(O)C(F)(F)F (stereo not drawn) | 10.32 |
| CCN1CCC(N2CCC(C(=O)N(C)C)CC2)CC1.O=C(O)C(F)(F)F.O=C(O)C(F)(F)F | 2.155 |
| CN(C)C(=O)COCC1CN(Cc2ccoc2)Cc2ncn(C)c21.O=C(O)C(F)(F)F.O=C(O)C(F)(F)F (stereo not drawn) | -26.5 |
| O=C(NCC1CCOC1)Nc1ccc(OCC(F)(F)F)nc1 (stereo not drawn) | 3.959 |
| CN(C(=O)C1CCOCC1)[C@@H]1CCC[C@@H](N2CCCC2)[C@@H]1O | 60.86 |
| CCNc1ncc(C(=O)N2CCOC(CCCc3ccccc3)C2)cn1 (stereo not drawn) | 13.88 |
| Cc1ccc(N2CCCC3(COCCN(c4ncccn4)C3)C2)nn1.O=C(O)C(F)(F)F (stereo not drawn) | -5.221 |
| Cl.OC1(c2ccc(F)cc2)CCN(Cc2ccccc2N2CCCC2)CC1 | 3.038 |
| O=C(O)C(F)(F)F.c1ccc(CN2CCc3ncnc(C4CC4)c3CC2)cc1 | -16.81 |
| c1ccc2c(CC3CN(Cc4nccs4)CCO3)cccc2c1 (stereo not drawn) | -8.986 |
| CC1(C(=O)N2CCOCC2)CN(Cc2ccccc2F)CCO1 (stereo not drawn) | 10.07 |

| SMILES | Percent Effect [%] |
| --- | --- |
| Cc1cnn(CC2CCCN2CC(=O)Nc2nccs2)c1 (stereo not drawn) | 102.3 |
| COCC(=O)N1CC[C@H]2C[C@H](C)O[C@@H]2C1 | 3.806 |
| O=C(C1NCCc2[nH]cnc21)N1CCC2(C=Cc3ccccc32)CC1 (stereo not drawn) | 4.298 |
| Cc1cccc(Nc2cc(C)nc(C3CCCCN3CC(N)=O)n2)n1 (stereo not drawn) | -15.32 |
| CNS(=O)(=O)CC(=O)N1CC2(CCCC2)c2c(F)cccc21 | 13.66 |
| NCCc1nc(N(Cc2cncs2)C2CC2)c2ccccc2n1 | -30.71 |
| CNC(=O)CC1CCN(Cc2nc(-c3cccc(Cl)c3)oc2C)CC1 | 52.75 |
| CCOC[C@]12COC[C@H]1CN(Cc1ccc3c(c1)OCO3)C2.O=C(O)C(F)(F)F | 12.44 |
| COCCN1CCN(CCS(=O)(=O)C(F)(F)F)CC1C (stereo not drawn) | 105.5 |
| O=C(CCNC1(c2nccs2)CCCC1)N1CCOCC1 | -14.8 |
| O=C(c1cccc2cccnc12)N1CC[C@@]2(CCCO2)[C@@H](O)C1 | 50.53 |
| CCn1ccnc1CNc1nccc(-c2c(C)nn(C)c2C)n1 | 4.641 |
| CC(C)C(=O)N1CCC(C)(c2cc(O)[nH]n2)CC1 | 1.922 |
| O=C(O)C(F)(F)F.O=C(O)C(F)(F)F.O=C(O)C(F)(F)F.O=C1NC2(CCN(Cc3cccnc3)CC2)CC1c1cccnc1 (stereo not drawn) | -25.56 |
| CN(C)[C@@H]1CN(C(=O)Cc2ccccc2)[C@@H]2CCCO[C@H]12.O=C(O)C(F)(F)F | -12.48 |
| COc1cc(C(=O)Nc2nc(C)no2)cc(OC)c1Br | 104.3 |
| CN(CCCO)Cc1cc(Cl)ccc1OCC(O)CN1CCCCCC1 (stereo not drawn) | 44.14 |
| CCOc1ccc(C(=O)N2CCN(c3nccn3C)CC2)cc1.Cl | -17.36 |
| CC(C)Cc1cc(C(=O)NCC(O)CN2CCCCCC2)on1 (stereo not drawn) | -12.74 |
| CC(C)(C)c1n[nH]c(C2CN(CCc3ccncc3)CCO2)n1 (stereo not drawn) | 12.04 |
| O=C(O)C(F)(F)F.c1ccc(CN2Cc3nccn3CC(Cn3cccn3)C2)nc1 (stereo not drawn) | 11.05 |
| CCCN1CCCC2(CCN(Cc3cncn3C3CCCC3)C2)C1=O (stereo not drawn) | -6.674 |
| CN(C)CCN1CCCC12CCN(C(=O)c1cccnc1)CC2.O=C(O)C(F)(F)F.O=C(O)C(F)(F)F | -6.366 |
| O=C(O)c1cc(/C=C/c2ccc3ccccc3c2)ncn1 | 55.05 |

| SMILES | Percent Effect [%] |
| --- | --- |
| Cc1cc(N2CCN(Cc3cn(C)nc3C)CC2)cc(C2CCCN2)n1.Cl (stereo not drawn) | -11.47 |
| Cc1nc(C2CCCN2Cc2cc(Cl)c3c(c2)OCO3)no1 (stereo not drawn) | 23.975 |
| CCOC1COC2(CCN(CC3CCOCC3)CC2)C1.O=C(O)C(F)(F)F (stereo not drawn) | -19.84 |
| CCN(CC)C(=O)c1ccc(-c2ccsc2)nc1C | 85.72 |
| O=C(C1CCC1)N1CCC(=O)N(C2CC2)Cc2cc(F)ccc21 | 39.59 |
| c1ccc(N2CCCC2)c(NCc2ccncc2)c1 | -19.28 |
| COc1cccc(CNC2CCc3ccc(C)cc32)n1 (stereo not drawn) | 6.41 |
| CC(C)C(=O)N(C)Cc1nc(N2CCCC2)ncc1-c1ccncc1.Cl | 19.59 |
| Cc1ccc(O)c(CN(CCCn2ccnc2)Cc2ccc(C)s2)c1.O=C(O)CC(O)(CC(=O)O)C(=O)O | 105.6 |
| CCC(CN1CCCCC1)NC(=O)C1(c2ccc(F)cc2)CC1.O=C(O)CC(O)(CC(=O)O)C(=O)O (stereo not drawn) | -8.056 |
| Cl.c1ccc(CNc2cc(C3CCCNC3)ccn2)nc1 (stereo not drawn) | 18.31 |
| CS(=O)(=O)CCC(=O)NC1(c2cccc(C(F)(F)F)c2)CCC1 | -20.78 |
| CCC(=O)N1CCC2(CC1)c1nc[nH]c1CCN2S(C)(=O)=O | -7.001 |
| CCc1nc(CN2CCCN(Cc3noc(C4CC4)n3)CC2)cs1 | 67.89 |
| COC(C)(C)Cn1ccnc1-c1cccc(C(C)N(C)C)c1 (stereo not drawn) | -20.81 |
| O=C(N[C@H]1CCCC[C@@H]1O)c1cccc(-c2nc3ccccc3[nH]2)c1 | 55.91 |
| Cc1ccc(CN2CCC3(CC2)C(c2ccccc2)CC(=O)N3C)o1.O=C(O)C(F)(F)F (stereo not drawn) | 26.84 |
| CN(C(=O)NCc1nccn1Cc1ccccc1)C1CC1 | -34.67 |
| Cl.c1cnc(Nc2cncc(C3CCCN3)n2)cn1 (stereo not drawn) | 54.88 |
| Cc1ccc(C)c(-n2cc(CN3CC[C@@H](O)C3)c(-c3ccccc3)n2)c1 | 85.17 |
| Cc1ccc(C(=O)N2CC(=O)N(Cc3cccs3)CC(O)C2)cc1 (stereo not drawn) | 58.25 |
| O=C(O)C(F)(F)F.O=C(c1cc[nH]n1)N1CCc2onc(COc3cccnc3)c2C1 | 4.696 |
| COc1cccc(CN2C[C@@H]3COC[C@]3(CN3CCOCC3)C2)c1.O=C(O)C(F)(F)F.O=C(O)C(F)(F)F | -20.77 |
| Cc1cc2c(=O)n3c(nc2s1)CCN(Cc1c[nH]cn1)CC3.Cl | -21.28 |

| SMILES | Percent Effect [%] |
| --- | --- |
| Cc1cnn(CC2CCCCN2CC(=O)Nc2nncs2)c1 (stereo not drawn) | 18.17 |
| Cc1ccc(CNC2CCc3[nH]c(=O)ccc3C2)cc1C.O=C(O)C(F)(F)F (stereo not drawn) | -33.52 |
| CN(C)C(=O)C1(C)CN(Cc2cn(C)c3ccccc23)CCO1 (stereo not drawn) | 54.51 |
| CC(C)c1nn(C)cc1CNCc1ccnc(N(C)C)c1.Cl | -35.39 |
| CCOCc1cnc2n1CCN(C(=O)Cc1cccs1)C2C (stereo not drawn) | -15.31 |
| O=C(O)C(F)(F)F.O=C([C@@H]1C[C@@H]2CCN(CCc3ccccc3)C[C@H]2O1)N1CCCC1 | 7.524 |
| COCC1Cn2nnc(-c3cnn(C)c3)c2CN1Cc1ccoc1.O=C(O)C(F)(F)F (stereo not drawn) | 5.008 |
| CCN(CC)Cc1cn2c(n1)CN(C(=O)Cc1ccsc1)CC2.O=C(O)C(F)(F)F | -4.189 |
| O=C(CN1CCCC1Cn1cncn1)Nc1nccs1 (stereo not drawn) | 4.576 |
| CC(C)CCn1c(=O)nc2n1C(=O)N(c1ccc(F)cc1)C2 | 4.203 |
| O=C(C1CC1)N1CCN(Cc2ccncc2)c2ncccc2C1.O=C(O)C(F)(F)F.O=C(O)C(F)(F)F | -4.601 |
| CN1CCCCC1c1ncc2c(n1)CCN(Cc1ccc(F)cc1)C2 (stereo not drawn) | 35.62 |
| CCN(CC)C(=O)CSc1nnc(CCNC(=O)OC(C)(C)C)o1 | 3.451 |
| CCSCCNc1nc2c(s1)c(C)nn2C | 6.366 |
| O=C(O)CC(O)(CC(=O)O)C(=O)O.c1cncc(-c2nccc(CN3CCC(N4CCCCC4)CC3)n2)c1 | -13.06 |
| CN(C)c1ccccc1CN1CCC(N2CCCC2=O)CC1 | -7.548 |
| CC(C)(C)c1cn2c(n1)C(CNCc1ccccn1)CCC2 (stereo not drawn) | 70.45 |
| CCc1nc(CN2CCCC(N(C)CCc3cccs3)C2)no1 (stereo not drawn) | 22.05 |
| NC(=O)NC(=O)CCN1CCN(CC2CC2)c2ccccc21 | -11.96 |
| CC(C)C[C@H](N)COc1cccc(F)c1Oc1cccc(Cl)c1 | 103.9 |
| Cc1cc(Oc2ccc(NC(=O)C3CC3)cc2)cc(C2CCNCC2)n1.Cl | 4.147 |
